Results from PubChem BioAssay (NCATS).
Results filed as inconclusive are left out. The source made the active and inactive calls. Calls follow the shape of the dose curve; as a rule, active = well fitted inhibition curve with a large enough effect; inconclusive = small, poorly fitted or top-dose-only effect; inactive = flat fitted curve, though single readings scatter.

Tests used:
Experiment in all cases: qHTS profiling for inhibitors of Plasmodium falciparum proliferation (AID 504749); also: nearly all actives have a fitted effect of over 60% in size
Conditions in all cases: P. falciparum in erythrocytes, SYBR Green DNA, 72 h; series mostly up to 28.7 µM
CP315 = tested on: CP315
How it was run: (§1)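 SYBR Green fluorescence of parasite DNA, read after lysis and overnight dark incubation, measured growth over 72 h in erythrocyte culture at 0.3% parasitemia and 2.5% hematocrit. Data normalised to DMSO and 0.29 uM artemisinin, with plate-drift correction.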

CP325 = tested on: CP325
How it was run: as §1

CP329 = tested on: CP329
How it was run: as §1

DFO2036 = tested on: DFO2036
How it was run: as §1

DIV14 = tested on: DIV14
How it was run: as §1

DIV17 = tested on: DIV17
How it was run: as §1

Dd2 = tested on: Dd2
How it was run: as §1

DIV30 = tested on: DIV30
How it was run: as §1

ECU = tested on: ECU
How it was run: as §1

CP335 = tested on: CP335
How it was run: as §1

Measured: Potency
Potency is read from the fitted curve at half-maximal effect.

O=C(O[C@H]1CN2CCC1CC2)N1CCc2ccccc2[C@@H]1c1ccccc1
active: DIV14 3.79 µM | DIV17 4.26 µM | Dd2 4.47 µM
inactive: CP315 | CP325 | CP329 | DFO2036

CCOC(=O)[C@@H](N)CS
not listed: CP335
inactive: all other assays above

CN(C)CCCSc1ccccc1NC(=O)/C=C/c1ccccc1
not listed: DIV14 | DIV17 | Dd2
inactive: all other assays above

CN1CCCC(CN2c3ccccc3Sc3ccccc32)C1 (stereo not drawn)
active: DIV14 8.49 µM | DIV17 8.49 µM | Dd2 4.47 µM
inactive: CP315 | CP325 | CP329

C=CCOc1ccc(CC(=O)O)cc1Cl
not listed: CP335
inactive: all other assays above

C=CC[C@@H]1/C=C(\C)C[C@H](C)C[C@H](OC)[C@H]2O[C@@](O)(C(=O)C(=O)N3CCCC[C@H]3C(=O)O[C@H](/C(C)=C/[C@@H]3CC[C@@H](O)[C@H](OC)C3)[C@H](C)[C@@H](O)CC1=O)[C@H](C)C[C@@H]2OC
active: CP315 6.75 µM | CP325 4.26 µM | CP329 4.26 µM | DFO2036 1 µM | DIV14 1.69 µM | DIV17 1.69 µM | DIV30 0.849 µM | Dd2 0.112 µM | ECU 1.26 µM

Nc1ccc(N=Nc2ccccc2)c(N)n1
not listed: ECU | CP335
inactive: all other assays above

CCC(O)c1ccccc1 (stereo not drawn)
not listed: CP335
inactive: all other assays above

C[C@]12CCC(=O)C[C@@H]1CC[C@@H]1[C@@H]2CC[C@]2(C)C=CC[C@@H]12
not listed: CP335
inactive: all other assays above

CC1CCC(NC(=O)N(CCCl)N=O)CC1 (stereo not drawn)
not listed: DIV14 | Dd2 | CP335
inactive: all other assays above

N[C@@H](Cc1cc(I)c(Oc2ccc(O)c(I)c2)c(I)c1)C(=O)O
inactive: CP315 | CP325 | CP329
active: DIV14 13.5 µM

Cc1ccc(S(=O)(=O)O)cc1C
not listed: CP335
inactive: all other assays above

O=C(OC1C[C@@H]2CC3C[C@H](C1)N2CC3=O)c1c[nH]c2ccccc12 (stereo partly drawn)
active: DIV14 7.57 µM | DIV17 7.57 µM
inactive: CP315 | CP325 | CP329 | DFO2036 | Dd2

OC1OC[C@@H](O)[C@H](O)[C@@H]1O (stereo partly drawn)
not listed: CP335
inactive: all other assays above

CC1CC(OC(=O)C(O)c2ccccc2)CC(C)(C)C1 (stereo not drawn)
not listed: CP335
inactive: all other assays above

N=C(N)c1ccc(/C=C/c2ccc(C(=N)N)cc2O)cc1
active: CP315 6.01 µM | CP325 3.38 µM | CP329 2.13 µM | DFO2036 1.12 µM | DIV14 6.75 µM | DIV17 6.01 µM | DIV30 2.13 µM | Dd2 0.112 µM | ECU 10 µM

O=C(Nc1ccc(O)cc1)c1ccccc1O
not listed: DIV30 | ECU | CP335
inactive: all other assays above

CCOC(=O)Cc1ccc(-c2ccccc2)cc1
not listed: DFO2036 | DIV30 | CP335
inactive: all other assays above

Cc1ncc(C[n+]2csc(CCO)c2C)c(N)n1
not listed: CP335
inactive: all other assays above

CC(=O)Nc1ccc(NC(=S)NC(=O)c2ccc(C(C)(C)C)cc2)cc1
not listed: DIV14 | Dd2 | CP335
inactive: all other assays above

Cc1c(C)c2c(c(C)c1OC(=O)CCC(=O)O)CC[C@@](C)(CCC[C@H](C)CCC[C@H](C)CCCC(C)C)O2
active: Dd2 11.2 µM
not listed: CP335
inactive: all other assays above

O=c1n(CC2CO2)c(=O)n(CC2CO2)c(=O)n1CC1CO1 (stereo not drawn)
inactive: CP315 | CP325 | CP329 | DIV30 | ECU

CCN(CC)CCC(=O)N1c2ccccc2Sc2ccc(C(F)(F)F)cc21
active: DIV14 6.75 µM
inactive: CP315 | CP325 | CP329 | DFO2036 | ECU

O=P(O)(O)OP(=O)(O)O
not listed: DIV14 | DIV17 | DIV30
inactive: all other assays above

CCOC(=O)C1=C(COCCN)NC(C)=C(C(=O)OC)C1c1ccccc1Cl (stereo not drawn)
active: DIV14 12 µM
inactive: CP315 | CP325 | CP329 | DFO2036 | DIV30

O=C(CCCN1CCC(C(=O)c2ccc(F)cc2)CC1)c1ccc(F)cc1
active: DIV14 0.757 µM | DIV17 4.78 µM | Dd2 8.91 µM
not listed: CP335
inactive: all other assays above

O=C1[O][Bi][O]c2ccccc21
not listed: CP335
inactive: all other assays above

COC(=O)[C@@H](N)CS
not listed: CP335
inactive: all other assays above

Cn1c(=O)c2c(ncn2CCOC(=O)C(C)(C)Oc2ccc(Cl)cc2)n(C)c1=O
not listed: DFO2036 | ECU
inactive: all other assays above

Cc1cc(C(=O)NCCc2ccc(S(=O)(=O)NC(=O)NN3CCCCCC3)cc2)no1
not listed: DIV14 | DIV17 | DIV30
inactive: all other assays above

Oc1ccc(Cl)c2c1CCC2
not listed: DIV17 | CP335
inactive: all other assays above

CCCc1nc(C(C)(C)O)c(C(=O)OCc2oc(=O)oc2C)n1Cc1ccc(-c2ccccc2-c2nn[nH]n2)cc1
not listed: DIV17 | CP335
inactive: all other assays above
